Test results as given in PubChem BioAssay (NCATS).
Inconclusive results are not listed. Active and inactive are the calls of the source. Calls follow the shape of the dose curve; as a rule, active = well fitted inhibition curve with a large enough effect; inconclusive = small, poorly fitted or top-dose-only effect; inactive = flat fitted curve, though single readings scatter.

Tests used:
[1] = qHTS profiling for inhibitors of Plasmodium falciparum proliferation (AID 504749); also: nearly all actives have a fitted effect of over 60% in size;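 as to activity, negative = inhibition: 0% = DMSO vehicle and full inhibition = artemisinin control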; details: P. falciparum in erythrocytes, SYBR Green DNA, 72 h
Method in brief: (§1)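 Infected RBCs, 0.3% parasitemia/2.5% Hct final; cpd 72 h, 37 C, 5% CO2; lysis buffer with saponin/triton/SYBR Green I, o/n RT dark; FI 485/535; norm. to artemisinin (0.29 uM) and DMSO.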

[2] = test system: 3D7; test: as above; details: P. falciparum in erythrocytes, SYBR Green DNA, 72 h; series mostly up to 28.7 µM
Method in brief: as §1

[3] = test system: 7G8; test: as above; details: P. falciparum in erythrocytes, SYBR Green DNA, 72 h; series mostly up to 28.7 µM
Method in brief: as §1

[4] = test system: AA1029; test: as above; details: P. falciparum in erythrocytes, SYBR Green DNA, 72 h; series mostly up to 28.7 µM
Method in brief: as §1

[5] = test system: AS120; test: as above; details: P. falciparum in erythrocytes, SYBR Green DNA, 72 h; series mostly up to 28.7 µM
Method in brief: as §1

[6] = test system: ATS189; test: as above; details: P. falciparum in erythrocytes, SYBR Green DNA, 72 h; series mostly up to 28.7 µM
Method in brief: as §1

[7] = test system: ATS95; test: as above; details: P. falciparum in erythrocytes, SYBR Green DNA, 72 h; series mostly up to 28.7 µM
Method in brief: as §1

[8] = test system: C2A; test: as above; details: P. falciparum in erythrocytes, SYBR Green DNA, 72 h; series mostly up to 28.7 µM
Method in brief: as §1

[9] = test system: CP185; test: as above; details: P. falciparum in erythrocytes, SYBR Green DNA, 72 h; series mostly up to 28.7 µM
Method in brief: as §1

[10] = test system: CP191; test: as above; details: P. falciparum in erythrocytes, SYBR Green DNA, 72 h; series mostly up to 28.7 µM
Method in brief: as §1

[11] = test system: CP192; test: as above; details: P. falciparum in erythrocytes, SYBR Green DNA, 72 h; series mostly up to 28.7 µM
Method in brief: as §1

[12] = test system: CP194; test: as above; details: P. falciparum in erythrocytes, SYBR Green DNA, 72 h; series mostly up to 28.7 µM
Method in brief: as §1

[13] = at 28.7 µM (top of the series), parasite line A
[14] = at 28.7 µM (top of the series), parasite line B
[15] = at 12.8 µM (top of the series), parasite line A
[16] = at 12.8 µM (top of the series), parasite line B
Potency is read from the fitted curve at half-maximal effect.

Cc1c(C)n(CCN(C)C)c2ccc(C(=O)OCCN(C)C)cc12
active: Potency [3] 8.91 µM
inactive: activity, negative = inhibition [1, 13] -7.71% | activity, negative = inhibition [1, 14] -8.88% | Potency [2] | Potency [4] | Potency [5] | Potency [6] | Potency [7] | Potency [8] | Potency [9] | Potency [10] | Potency [11] | Potency [12]

COC1=CC(=O)C[C@@H](C)[C@]12Oc1c(Cl)c(OC)cc(OC)c1C2=O
inactive: activity, negative = inhibition [1, 13] 4.87% | activity, negative = inhibition [1, 14] -1.47% | Potency [2] | Potency [3] | Potency [4] | Potency [5] | Potency [6] | Potency [7] | Potency [8] | Potency [9] | Potency [10] | Potency [11] | Potency [12]

O=C(COc1ccc(Cl)cc1)N1CCN(Cc2ccc3c(c2)OCO3)CC1
inactive: activity, negative = inhibition [1, 13] 11% | activity, negative = inhibition [1, 14] 10.8% | Potency [2] | Potency [3] | Potency [4] | Potency [5] | Potency [6] | Potency [7] | Potency [8] | Potency [9] | Potency [10] | Potency [11] | Potency [12]

OCc1ccccc1O
inactive: activity, negative = inhibition [1, 13] 6.96% | activity, negative = inhibition [1, 14] 8.72% | Potency [2] | Potency [3] | Potency [4] | Potency [5] | Potency [6] | Potency [7] | Potency [8] | Potency [9] | Potency [10] | Potency [11] | Potency [12]

CC(=O)OCC(=O)NCCCOc1cccc(CN2CCCCC2)c1
inactive: activity, negative = inhibition [1, 13] 16.5% | activity, negative = inhibition [1, 14] 8.13% | Potency [2] | Potency [3] | Potency [4] | Potency [5] | Potency [6] | Potency [7] | Potency [8] | Potency [9] | Potency [10] | Potency [11] | Potency [12]

CN1C2CCC1CC(OC(=O)c1c[nH]c3ccccc13)C2 (stereo unspecified)
active: Potency [3] 10 µM
inactive: activity, negative = inhibition [1, 13] 9.99% | activity, negative = inhibition [1, 14] 3.24% | Potency [2] | Potency [4] | Potency [5] | Potency [6] | Potency [7] | Potency [8] | Potency [9] | Potency [10] | Potency [11] | Potency [12]

COc1cc(C(=S)N2CCOCC2)cc(OC)c1OC
inactive: activity, negative = inhibition [1, 13] 7.95% | activity, negative = inhibition [1, 14] 9.84% | Potency [2] | Potency [3] | Potency [4] | Potency [5] | Potency [6] | Potency [7] | Potency [8] | Potency [9] | Potency [10] | Potency [11] | Potency [12]

Cc1cc(=O)n(-c2ccccc2)n1C
inactive: activity, negative = inhibition [1, 13] 5.57% | activity, negative = inhibition [1, 14] 10.3% | Potency [2] | Potency [3] | Potency [4] | Potency [5] | Potency [6] | Potency [7] | Potency [8] | Potency [9] | Potency [10] | Potency [11] | Potency [12]

CCCCOc1ccc(OCCCN2CCOCC2)cc1
inactive: activity, negative = inhibition [1, 15] 9.41% | activity, negative = inhibition [1, 16] 8.45% | Potency [2] | Potency [3] | Potency [4] | Potency [5] | Potency [6] | Potency [7] | Potency [8] | Potency [9] | Potency [10] | Potency [11] | Potency [12]

N[C@@H](Cc1cnc[nH]1)C(=O)O
inactive: activity, negative = inhibition [1, 13] 3.46% | activity, negative = inhibition [1, 14] 9.36% | Potency [2] | Potency [3] | Potency [4] | Potency [5] | Potency [6] | Potency [7] | Potency [8] | Potency [9] | Potency [10] | Potency [11] | Potency [12]

CC(C)COC(=O)OCN1C(=O)CN(CCN2CC(=O)N(COC(=O)OCC(C)C)C(=O)C2)CC1=O
inactive: activity, negative = inhibition [1, 13] 4.43% | activity, negative = inhibition [1, 14] 8.61% | Potency [2] | Potency [3] | Potency [4] | Potency [5] | Potency [6] | Potency [7] | Potency [8] | Potency [9] | Potency [10] | Potency [11] | Potency [12]

NCCCC[C@H](N[C@@H](CCc1ccccc1)C(=O)O)C(=O)N1CCC[C@H]1C(=O)O
inactive: activity, negative = inhibition [1, 15] 2.09% | activity, negative = inhibition [1, 16] 0.712% | Potency [2] | Potency [3] | Potency [4] | Potency [5] | Potency [6] | Potency [7] | Potency [8] | Potency [9] | Potency [10] | Potency [11] | Potency [12]

CN1CCC(=C2c3ccccc3Sc3ccccc32)CC1
active: Potency ([1]; parasite line A) 6.31 µM | Potency ([1]; parasite line B) 10 µM | Potency [2] 8.91 µM | Potency [3] 5.01 µM | Potency [4] 5.62 µM | Potency [5] 12.6 µM | Potency [6] 7.94 µM | Potency [7] 11.2 µM | Potency [8] 11.2 µM | Potency [9] 8.91 µM | Potency [12] 10.7 µM

CC(C)(Oc1ccc(Cl)cc1)C(=O)O
inactive: activity, negative = inhibition [1, 13] 5.47% | activity, negative = inhibition [1, 14] 14.8% | Potency [2] | Potency [3] | Potency [4] | Potency [5] | Potency [6] | Potency [8] | Potency [9] | Potency [10] | Potency [11] | Potency [12]

C#C[C@]1(OC(C)=O)CC[C@H]2[C@@H]3CCC4=C[C@@H](OC(C)=O)CC[C@@H]4[C@H]3CC[C@@]21C
inactive: activity, negative = inhibition [1, 13] -15% | activity, negative = inhibition [1, 14] -19.2% | Potency [2] | Potency [3] | Potency [4] | Potency [5] | Potency [6] | Potency [7] | Potency [8] | Potency [9] | Potency [10] | Potency [12]
